Among the data in PubChem BioAssay AID1259313 (Sanford-Burnham Center for Chemical Genomics, 2017) are Tm shift relative to glycine control values, retold here.

Hit rate of the full screen: of about 340,000 compounds, about 8,500 (2.5%) were called active. The sample holds actives, similar compounds and a random draw of the others, so the mix is not that of the screen. Values without a mark were called inactive.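 Rule for the calls: active = melting temperature shift of at least 10% of the positive control shift, at one fixed dose; inactive = the rest.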

For this assay, the system named is Glutamate receptor ionotropic, NMDA 3A (GRIN3A) ligand-binding domain. Kind of assay: NR3A LBD thermal stabilization by compounds – biophysical, differential scanning fluorimetry, uHTS, primary screen (AID 1259313). As to conditions: at 25 µM, stronger effect = higher value, 0% = protein alone, 100% = glycine-bound protein. (In general: DSF heats the sample and reads unfolding from a dye or from intrinsic fluorescence.)
As to `Cc1ccc(NC(=S)Nc2ccc(F)cc2)cc1`, the Tm shift relative to glycine control was -4.68%.

On to `CC(=O)Nc1ccc(Nc2nc3c(S(=O)(=O)c4ccc(C)c(C)c4)nnn3c3ccccc23)cc1`, for which the Tm shift relative to glycine control is 14.7% (active).

In the case of `O=C(Nc1cccnc1Cl)c1cc(-c2cccc(Cl)c2)on1`, the Tm shift relative to glycine control was -2.35%.

Regarding `Cc1ccc(-c2csc(NCCc3nc4cc(Cl)c(Cl)cc4n3CCOCCO)n2)cc1`, the Tm shift relative to glycine control was -1.81%.

For the compound `O=C(Nc1ccc(C(=O)N2CCOCC2)cc1)Nc1cccc(C(F)(F)F)c1`, the Tm shift relative to glycine control was -5.51%.

With `C#CCOCCOCCOCCNc1nc(N2CCN(C(=O)Cn3cc(CCO)nn3)CC2)nc(N2CCN(C(=O)[C@H](CCCCN)n3cc(CCCC)nn3)CC2)n1`, the Tm shift relative to glycine control was 0.76%.

As for `CC1CC(C)CN(CCC(=O)Nc2ccc3c(c2)CCC3)C1` (stereo not drawn), the Tm shift relative to glycine control is 2.54%.

As for `CCn1c(O)c(N=NC(=O)c2cccc(S(=O)(=O)N3CCCCC3)c2)c2ccccc21`, the Tm shift relative to glycine control is -34.1%.

With `CC/C(=N\O)C(C)(C)/[N+]([O-])=C/c1ccc(Br)cc1`, the Tm shift relative to glycine control is 0.62%.

`CCCNC(=O)CSc1nc(Cc2ccccc2)nc2ccccc12`: the Tm shift relative to glycine control is -0.71%.

As to `COc1ccc2oc(C(=O)NCc3ccco3)c(C)c2c1`, the Tm shift relative to glycine control is 0.95%.

Turning to `O=C(NCCc1c[nH]c2ccccc12)c1cc2ccccc2oc1=O`, the Tm shift relative to glycine control was -6.92%.

Turning to `COC(=O)C1(O)CC(C(C)C)=NN1C(=O)c1ccc(Cl)cc1` (stereo not drawn), the Tm shift relative to glycine control was -4.26%.

Take `COc1cc2ccccc2cc1C(=O)Nc1ccc(NC(=O)c2cccs2)cc1`: the Tm shift relative to glycine control was 28.6% (active).

On to `CCc1cc(=O)oc2cc(C)cc(OC(C)C(=O)O)c12` (stereo not drawn), for which the Tm shift relative to glycine control is -0.34%.

With `O=C(Cc1cccs1)Nc1ccc([N+](=O)[O-])cc1`, the Tm shift relative to glycine control was 0.1%.

`O=C(CC1C(=O)NCCN1C(=O)c1ccc([N+](=O)[O-])cc1)Nc1cccc(Cl)c1` (stereo not drawn): the Tm shift relative to glycine control is 0.67%.

Take `O=C(/C=C/Sc1ncn[nH]1)c1ccc(Cl)cc1`: the Tm shift relative to glycine control is -1.06%.

Regarding `COc1ccc(CN2CN(C(C)C)CSC2=S)cc1`, the Tm shift relative to glycine control was 1.51%.

As to `O=C(CCCN1C(=O)CSc2ncccc21)N1CCN(c2cccc(C(F)(F)F)c2)CC1`, the Tm shift relative to glycine control is -1.45%.

Take `Cc1ccc(NC(=O)CN(C)Cc2ccc(F)cc2)c([N+](=O)[O-])c1`: the Tm shift relative to glycine control is 12.7% (active).

`CCc1nc(Nc2ccc(NC(C)=O)cc2)c2oc3ccccc3c2n1`: the Tm shift relative to glycine control is 10% (active).

On to `O=C(COC(=O)c1ccc(O)cc1O)NC(=O)c1ccccc1`, for which the Tm shift relative to glycine control was -11.9%.

Turning to `Cc1ccc(CNC(=O)CSc2nnc3c(n2)[nH]c2ccc(F)cc23)cc1`, the Tm shift relative to glycine control is 2.6%.

As for `Nc1ccc(SCCN2C(=O)c3ccccc3C2=O)cc1`, the Tm shift relative to glycine control is -0.18%.

For `O=C(NCCSc1ccccc1)c1ccco1`, the Tm shift relative to glycine control was 0.71%.

With `O=C(/C=C\NCC(=O)c1ccccc1)c1ccccc1`, the Tm shift relative to glycine control was 12.7% (active).

Take `O=C(O)/C=C\C(=O)Nc1ccc(OCc2ccccc2)cc1`: the Tm shift relative to glycine control was -0.88%.

Regarding `O=C(OC12CC3CC(CC(C3)C1)C2)c1ccc(NCc2cc(O)ccc2O)cc1`, the Tm shift relative to glycine control was 33.5% (active).

As to `COc1ccc(Br)cc1CN(C)CC(=O)Nc1cc([N+](=O)[O-])ccc1OC`, the Tm shift relative to glycine control is -12.7%.

With `O=C(Nc1ccccc1C(F)(F)F)c1cc(-c2ccc(O)cc2)on1`, the Tm shift relative to glycine control was 12.7% (active).

As to `CCNc1nc(N)nc(-c2cc(Cl)ccc2OC)n1`, the Tm shift relative to glycine control was 1.29%.

On to `CCCOc1ccc(C(=O)NCCc2ccccc2)cc1`, for which the Tm shift relative to glycine control is 25.8% (active).

As for `O=C(NC1(C(F)(F)F)NC(=O)N(C2CCCCC2)C1=O)c1ccco1` (stereo not drawn), the Tm shift relative to glycine control is 1.55%.

On to `O=C(Nc1ccccc1)Oc1cccc2cccnc12`, for which the Tm shift relative to glycine control was -3.82%.

Regarding `CC(=O)Nc1ccc(-c2csc(NC(=O)Nc3ccccc3)n2)cc1`, the Tm shift relative to glycine control was 26.9% (active).

For `Cc1cccc([C@H]2[C@@H]3C=CC[C@@H](C)[C@@H]3C(=O)N2Cc2ccccc2)c1`, the Tm shift relative to glycine control is 0.67%.

As for `Cc1ccc(S(=O)(=O)N2CCCCC2)cc1NC(=O)CCNC(=O)c1ccccc1`, the Tm shift relative to glycine control was 10.2% (active).

As to `CC1CN(/C=C/C(=O)C(F)(F)F)CC(C)O1` (stereo not drawn), the Tm shift relative to glycine control was 0.33%.

Regarding `COc1ccc(N2CCN(CCNC(=O)Nc3cc(Cl)ccc3Cl)CC2)cc1`, the Tm shift relative to glycine control is -1.01%.

Regarding `CN(NC(=O)C1CC(=O)N(c2ccccc2)C1)C1=NS(=O)(=O)c2ccccc21` (stereo not drawn), the Tm shift relative to glycine control is -0.38%.

With `O=C(/C=C/c1ccc2c(c1)OCCO2)c1ccc(O)cc1`, the Tm shift relative to glycine control is 13.4% (active).

For `Cc1ccc(C(=O)NNC(=O)c2ccc3c(c2)OCCO3)cc1`, the Tm shift relative to glycine control was 1.65%.

With `NS(=O)(=O)c1ccc(CCNc2nc(C(F)(F)F)nc3ccccc23)cc1`, the Tm shift relative to glycine control was -7.08%.

For the compound `Cc1csc(NC(=O)c2ccc(-c3ccc(Cl)cc3Cl)o2)n1`, the Tm shift relative to glycine control is -7.24%.

For `CC[C@]12c3[nH]c4ccc(OC)cc4c3CCN1C(=O)C(CC(=O)NCCN1CCOCC1)C[C@@H]2C(=O)N1CCN(C(=O)C2CC2)CC1` (stereo partly drawn), the Tm shift relative to glycine control is -2.01%.

For `CCOC(=O)N1CCN(C(=O)C(=O)Nc2sc3c(c2C#N)CC(C)(C)OC3)CC1`, the Tm shift relative to glycine control was -1.52%.

Take `O=C(Nc1ccc(N2CCN(C(=O)C3CC3)CC2)cc1)c1cccs1`: the Tm shift relative to glycine control was 0.36%.

On to `CCOC(=O)N/N=C/c1cn(Cc2ccccc2Cl)c2ccccc12`, for which the Tm shift relative to glycine control is -13.8%.

Regarding `CCCCOC(=O)Nc1sc2nc(C)cc(C)c2c1-n1cccc1`, the Tm shift relative to glycine control was 11% (active).

In the case of `Cc1ccc2cc(C#N)c(NCCNC(=S)NCCCN3CCOCC3)nc2c1`, the Tm shift relative to glycine control is 1.55%.

`Cc1ccc(C)c(NC(=O)c2ccc(OC(=O)c3ccco3)cc2)c1`: the Tm shift relative to glycine control was -0.45%.

For the compound `O=C(Nc1ccnn1C1CCN(Cc2cccc(OCCO)c2)CC1)C1CCCC1`, the Tm shift relative to glycine control is 0.6%.

As to `CN(C)Cc1c(O)ccc2occ(C(O)c3ccccc3)c12` (stereo not drawn), the Tm shift relative to glycine control was -0.8%.

In the case of `CC(=O)/C(=N\Nc1ccc(Cl)cc1Cl)Sc1cccc2cccnc12`, the Tm shift relative to glycine control is -8.55%.

For `COc1ccc(NC(=O)NC2CC3CCCC(C2)N3Cc2ccccc2)cc1` (stereo not drawn), the Tm shift relative to glycine control is 0%.

As for `O=C(CNC(=O)c1cccs1)N/N=C/c1cccc(Br)c1`, the Tm shift relative to glycine control is -2.08%.

Consider `O=C(CSc1ccc(-c2ccco2)nn1)Nc1cccc(F)c1`, for which the Tm shift relative to glycine control was -2.4%.

`O=C(/C=C/c1ccc(Cl)cc1)Nc1ccc(Br)cn1`: the Tm shift relative to glycine control is 0.46%.

As for `CCC(CC)NC(=O)CSc1nnc(-c2c[nH]c3ccccc23)o1`, the Tm shift relative to glycine control was 1.71%.

For the compound `Cc1ccccc1-n1nnnc1SCCCC(=O)c1ccc(F)cc1`, the Tm shift relative to glycine control was 3.17%.

In the case of `C#CCOCCOCCOCCNc1nc(N2CCN(C(=O)CCCCCCCCCCNC(=O)[C@H](CCCCN)n3cc(C)nn3)CC2)nc(N2CCN(C(=O)CCCCCCCCCCNC(=O)[C@H](CO)n3cc(CCCSC)nn3)CC2)n1`, the Tm shift relative to glycine control was 24.7% (active).

Take `CC(=O)Nc1ccc(CN2CCC(Oc3ccc(C(=O)N4CCCC4)cc3)CC2)cc1`: the Tm shift relative to glycine control was 0.37%.

Turning to `O=C(NCCS(=O)(=O)N1CCN(c2ccccc2)CC1)c1ccco1`, the Tm shift relative to glycine control was 2.13%.

Consider `Cc1cc(C)cc(NC(=S)NCCc2c[nH]c3ccccc23)c1`, for which the Tm shift relative to glycine control was 20.2% (active).

On to `O=C(Cc1cccc2ccccc12)NNC(=O)Nc1ccc(Cl)cc1`, for which the Tm shift relative to glycine control was 29.1% (active).

For `NCC(=O)c1cccc2ccc[n+]([O-])c12`, the Tm shift relative to glycine control was 7.2%.

Regarding `C[C@@H]1ON(C)[C@H]2C[C@H]3c4cc(N5CCN(C)CC5)ccc4CCN3C(=O)[C@@H]12`, the Tm shift relative to glycine control was 2.38%.

With `CCN(CC)CCCC(C)n1c2nc(=O)[nH]c(=O)c-2nc2cc(Cl)ccc21` (stereo not drawn), the Tm shift relative to glycine control is -386%.

On to `O=C(N/N=C/c1ccccc1O)C1CCCC1`, for which the Tm shift relative to glycine control is -0.52%.

On to `Cc1cc(Cl)ccc1C(=O)C1CCCN(C(=O)CCN2CCCO2)C1` (stereo not drawn), for which the Tm shift relative to glycine control is -1.36%.

Regarding `COc1c(C)c2c(c(O)c1C/C=C(\C)CCC(=O)O)C(=O)OC2`, the Tm shift relative to glycine control was 0.8%.

Turning to `O=C(NN=CC=Cc1ccccc1)C(O)C(O)C(=O)NN=CC=Cc1ccccc1` (stereo not drawn), the Tm shift relative to glycine control was 3.13%.

Consider `CCC(C)(C)NC(=O)C(c1cccc(OC)c1OC)N(CC(C)C)C(=O)CCC(=O)Nc1cc(C)on1` (stereo not drawn), for which the Tm shift relative to glycine control is -1.85%.

For the compound `Cc1ccc(CNC(=O)Cn2cnc3c(NCc4ccccc4)ncnc32)o1`, the Tm shift relative to glycine control was 3%.

As for `NC(=O)COc1ccc(C23CC4CC(CC(C4)C2)C3)cc1`, the Tm shift relative to glycine control was 1.05%.

`CC(C)OCCCNC(=O)C1CC(=O)N(C2CCCCCCC2)C1` (stereo not drawn): the Tm shift relative to glycine control is 2.24%.

Consider `Cc1ccc(N2CCN(S(=O)(=O)N(C)C)CC2)cc1Cl`, for which the Tm shift relative to glycine control was 1.66%.

Turning to `O=C(NC(=S)Nc1ccc(NC(=O)c2cccs2)cc1)c1ccc([N+](=O)[O-])cc1`, the Tm shift relative to glycine control is 24.7% (active).

Regarding `CCCC(=O)Nc1nc2ccc(NC(=O)c3c(F)c(F)c(OC)c(F)c3F)cc2s1`, the Tm shift relative to glycine control was 17.1% (active).

Consider `CC1=NCCN1S(=O)(=O)c1cccc([N+](=O)[O-])c1`, for which the Tm shift relative to glycine control is 0.43%.

Consider `CCOc1ccc(CN2CCN(Cc3ccc(C)o3)CC2CCO)cc1` (stereo not drawn), for which the Tm shift relative to glycine control was 1.84%.

For `C/C(=N\NC(=O)c1ccc(NS(=O)(=O)c2cccs2)cc1)c1ccc2ccccc2c1`, the Tm shift relative to glycine control is 5.52%.

Turning to `Nc1ccc(Cl)c(S(=O)(=O)Nc2ccccc2Cl)c1`, the Tm shift relative to glycine control was -2.25%.

On to `CCc1ccc(NC(=O)Cn2nnc(C(=O)NCc3ccc4c(c3)OCO4)c2N)cc1`, for which the Tm shift relative to glycine control is 8.72%.

Turning to `O=C(Nc1cccc(-c2cccc(Cl)c2)c1)C1CCN(C2CCC2)CC1`, the Tm shift relative to glycine control is -0.08%.

On to `O=C(N/N=C/c1ccc(OCC2COCCO2)cc1)c1ccc(Br)cc1` (stereo not drawn), for which the Tm shift relative to glycine control was 8.82%.

With `Cc1sc2ncnc(N3CCC(C(=O)Nc4nc5ccc(Cl)cc5s4)CC3)c2c1C`, the Tm shift relative to glycine control is 7.43%.

In the case of `Cc1[nH]n(C(N)=S)c(=O)c1N=Nc1ccc(Cl)cc1Cl`, the Tm shift relative to glycine control is 15% (active).

`Cn1c(SCc2ccc(F)cc2)nnc1-c1ccncc1`: the Tm shift relative to glycine control is 1.71%.

Turning to `CNc1ccc(SC#N)cc1`, the Tm shift relative to glycine control was -0.62%.

In the case of `CCOc1cc(/C=N/O)cc(Br)c1OC`, the Tm shift relative to glycine control was 10.5% (active).

As to `O=C(CCNC(=O)c1ccccc1)NN=Cc1ccc(Br)o1`, the Tm shift relative to glycine control was -3.41%.
